Results published in PubChem BioAssay AID686978 (National Center for Advancing Translational Sciences (NCATS), 2013).
Values joined by “and” are separate entries in the source; they are usually repeats but may differ in a detail not shown here. Equal values may be shown once. Out of some 420,000 compounds screened, about 64,000 (15%) were called active. Not shown: some 27% with an inconclusive outcome. The call rests on the fitted dose curve; in most records, active means well fitted inhibition curve with a large enough effect; inconclusive means small, poorly fitted or top-dose-only effect; inactive means flat fitted curve, though single readings scatter. These entries were drawn from the full list. Entries that show only a call come without a potency. Where a structure was tested more than once in an assay, its records may differ in their call.
Potency means the concentration at half of the fitted maximal effect.

Assay: qHTS for Inhibitors of human tyrosyl-DNA phosphodiesterase 1 (TDP1): qHTS in cells in absence of CPT; further: nearly all actives have a fitted effect of over 55% in size
Settings: DT40 Tdp1-/- hTDP1 cells, no CPT, ATP luminescence, 48 h; activity change, negative = growth inhibition: at 46.2 µM (top of the series)
Summary of the method: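 Chicken DT40 Tdp1-/- cells complemented with human TDP1, screened without camptothecin (DMSO vehicle only), 400 cells/well. Compounds pin-transferred, cells incubated at 37 °C for at least 48 hr. Growth read as ATP-dependent luminescence (CellTiter-Glo, 30 min at RT).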
In the case of `C=CCNC(=O)c1cc(-c2ccccc2O)on1`, the Potency is reported as “inactive”.
For `Cc1cc(NC(=O)CN2C(=O)NC(CC(C)C)C2=O)no1` (stereo not drawn), the Potency was “inactive”.
For `CCn1c2ccccc2c2cc(CC(N)=O)ccc21`, the Potency was “inactive”.
In the case of `CCCOc1ccc(N2C(=O)CC(N(CCc3ccc(S(N)(=O)=O)cc3)C(C)=O)C2=O)cc1` (stereo not drawn), the Potency is reported as “inactive”.
With `COc1cccc(S(=O)(=O)NCc2ccc(C(=O)NCc3ccccn3)cc2)c1` the Potency was 0.92 µM (active).
In the case of `NS(=O)(=O)c1ccc(CCNC(=O)CCCCCn2c(=O)[nH]c3ccccc3c2=O)cc1`, the Potency is reported as “inactive”.
With `Cn1c(=O)[nH]c(=O)c2c1nc(CN(Cc1ccccc1)Cc1ccccc1)n2CCN1CCOCC1` the Potency was “inactive”.
For `COc1ccc2c(Cl)c(-c3nnco3)sc2c1`, the Potency was “inactive”.
With `c1coc(CNc2ncnc3ccccc23)c1` the Potency was 12.6 µM (active) and 5.17 µM (active).
For `CCc1c(O)nc(SCC(=O)Nc2ccccc2)n(C(C)CC)c1=O` (stereo not drawn), the Potency was “inactive”.
For `CCOC(=O)c1ccc(NC(=O)C2CC(=O)Nc3nc4ccccc4n32)cc1` (stereo not drawn), the Potency was “inactive”.
With `CSc1ncnc2c1ncn2CCCNCC(C)c1ccccc1` (stereo not drawn) the Potency was “inactive”.
With `Cc1ccc(C)c(S(=O)(=O)n2cnc3ccccc32)c1` the Potency was “inactive”.
For `O=C(CC1SC(N2CCCC2)=NC1=O)Nc1ccc(C(=O)NCCc2ccc(F)cc2)cc1` (stereo not drawn), the Potency was “inactive”.
For `COc1ccc(C(=O)Nc2cccc(NC(=O)c3ccc(OC)cc3OC)n2)c(OC)c1`, the Potency was 2.59 µM (active).
For `O=C(NCc1ccccc1)C1CCN(C(=O)Cc2ccccc2)CC1`, the Potency was “inactive”.
For `CC(=O)Nc1ccc(S(=O)(=O)N2CCCC2C(=O)O)cc1` (stereo not drawn), the Potency was “inactive”.
With `CCOC(=O)C1=CCC2C(=O)N(Cc3ccccc3)C(=O)C12` (stereo not drawn) the Potency was “inactive”.
With `COCCCN(C(=O)Cn1ncc2c(=O)oc3ccc(C)cc3c21)C(C)c1ccncc1` (stereo not drawn) the Potency was “inactive”.
With `CC1(C)C=Cc2c(ccc(C(=O)/C=C/c3ccccc3)c2O)O1` the Potency was 8.91 µM (active).
For `CCOC(=O)C(C)N(c1ccccc1Cl)S(C)(=O)=O` (stereo not drawn), the Potency was “inactive”.
In the case of `CCOc1ccc(Cn2nnc(C(=O)Nc3ccc(OC)cc3OC)c2N)cc1`, the Potency is reported as “inactive”.
With `COc1ccc(Oc2ncc3nc(-c4ccc(F)cc4)c(=O)n(C)c3n2)cc1` the Potency was “inactive”.
In the case of `Cc1cc(NC(=O)CCC(=O)N(c2cccc(F)c2)C(C(=O)NC2CCCC2)c2ccncc2)no1` (stereo not drawn), the Potency is reported as “inactive”.
With `O=C1CSC(c2cccc(F)c2)N1c1ccc(O)cc1` (stereo not drawn) the Potency was “inactive”.
For `OC(C#CCN1CCOCC1)(c1ccccc1)C1CCCCC1` (stereo not drawn), the Potency was “inactive”.
With `CCN1CCN(C(=O)N[C@@H](C(=O)N[C@@H]2C(=O)N3C(C(=O)O)=C(CSc4nnnn4C)CS[C@H]23)c2ccc(O)cc2)C(=O)C1=O` the Potency was “inactive”.
With `COc1cccc(CNC(=O)c2nnn(CC(=O)Nc3cc(Cl)ccc3C)c2N)c1` the Potency was “inactive”.
In the case of `O=C(CCc1ccc(O)cc1)NN=Cc1cc(Br)ccc1O`, the Potency is reported as 5.8 µM (active).
For `CN(C)C(=O)c1ccc(-c2cncnc2NC2CCNCC2)cc1`, the Potency was “inactive”.
For `CCc1ccc([C@@H]2CC(=O)[C@@H]3CN(S(=O)(=O)c4ccc(C)cc4)[C@H](c4ccc(Cl)cc4)C[C@@H]3N2S(=O)(=O)c2ccc(C)cc2)cc1`, the Potency was “inactive”.
For `Cc1ccc(C(=O)C(=S)N2CCOCC2)cc1`, the Potency was “inactive”.
With `Cc1cc(C)c(C#N)c(SCc2ccc3c(c2)OCO3)n1` the Potency was “inactive”.
In the case of `CS(=O)(=O)N1CCC2(CC1)CN(Cc1cc(C(F)(F)F)cc(C(F)(F)F)c1)C2`, the Potency is reported as “inactive”.
With `C/C(=N\Nc1nc(Nc2ccccc2)nc(N2CCOCC2)n1)c1cccs1` the Potency was 20.6 µM (active).
In the case of `COCc1[nH][nH]c(=O)c1C=Nc1ccc(F)cc1F`, the Potency is reported as “inactive”.
For `CCCCNC(=O)Nc1c(C)cc(SC#N)cc1C`, the Potency was 8.2 µM (active).
For `O=C(C1CCCO1)N(Cc1ccccc1)c1ccccc1` (stereo not drawn), the Potency was “inactive”.
In the case of `c1ccc(-c2cc(-c3nnc4sc(-c5ccccn5)nn34)[nH]n2)cc1`, the Potency is reported as 13 µM (active).
For `CN(C)C(CNC(=O)c1ccc(S(=O)(=O)NCc2ccco2)cc1)c1ccccc1` (stereo not drawn), the Potency was “inactive”.
In the case of `CC(C)(C)NCC(O)COc1cccc2[nH]c(=O)[nH]c12` (stereo not drawn), the Potency is reported as “inactive”.
For `O=c1c2c(nc3nc[nH]n13)CCC2`, the Potency was “inactive”.
In the case of `O=C(O)c1cccc(S(=O)(=O)Nc2ccc(O)cc2Sc2nc3ccccc3s2)c1`, the Potency is reported as “inactive”.
For `COc1ccc(C(=O)N2CCC(C(=O)Nc3ccc(C)cc3)CC2)cc1`, the Potency was 10.3 µM (active).
With `Cc1ccc(-n2nc3c(c2NC(=O)CCC2CCCCC2)CS(=O)C3)cc1` (stereo not drawn) the Potency was “inactive”.
In the case of `CC1CN(CCOc2ccccc2[N+](=O)[O-])CC(C)O1` (stereo not drawn), the Potency is reported as “inactive”.
With `Cc1ccc(CCN2CC(C(=O)NCCc3ccccc3)CC2=O)cc1` (stereo not drawn) the Potency was “inactive”.
In the case of `CSCCC(NC(=O)COc1ccccc1)C(=O)OCc1ccc(Cl)cc1` (stereo not drawn), the Potency is reported as “inactive”.
In the case of `Cc1ccc(-c2nnc(SC(C)C#N)n2N)cc1` (stereo not drawn), the Potency is reported as “inactive”.
In the case of `O=C(c1cc(-c2ccc(Cl)s2)nc2ccccc12)N1CCOCC1`, the Potency is reported as “inactive”.
With `COc1ccccc1NC(=O)C1CCN(C(=O)c2ccc(C(C)(C)C)cc2)CC1` the Potency was 16.4 µM (active).
For `COc1cc(C(=O)NCC2(c3ccccc3)CCCC2)ccc1OC(C)C`, the Potency was 10.3 µM (active).
In the case of `Cc1cccc(N2CCN(C(=O)CCS(=O)(=O)c3ccc4c(c3)NC(=O)C(C)S4)CC2)c1C` (stereo not drawn), the Potency is reported as 25.9 µM (active).
In the case of `NC(=O)C1(Nc2ccccc2Cl)CCCC1`, the Potency is reported as “inactive”.
For `COc1cccc(CNC(=O)C2CCC(CNS(=O)(=O)c3cccs3)CC2)c1` (stereo not drawn), the Potency was “inactive”.
In the case of `C=CCO/N=C/C1=C(O)C(C(=O)OC)C(C)(C)CC1=O` (stereo not drawn), the Potency is reported as “inactive”.
For `Cc1ccc(C(=O)COC(=O)CCCC(=O)NC2CCCCC2)cc1[N+](=O)[O-]`, the Potency was “inactive”.
With `COc1ccc(CNC(=O)c2cc3c(=O)n4ccccc4nc3n(CC3CCCO3)c2=N)cc1` (stereo not drawn) the Potency was “inactive”.
For `CCOc1ccc(CCNC(=O)Cn2nc(CC)n3c(cc4sc(CC)cc43)c2=O)cc1OCC`, the Potency was “inactive”.
With `O=C(NCc1ccccc1)C1CCN(S(=O)(=O)c2ccc3[nH]c(=O)ccc3c2)CC1` the Potency was “inactive”.
In the case of `CCOC(=O)c1c(NC(=O)c2ccc(Br)o2)sc2c1CCCC2`, the Potency is reported as “inactive”.
In the case of `CC(C)CC(=O)Nc1nnc(S(=O)(=O)N(C)c2ccc(Cl)cc2)s1`, the Potency is reported as “inactive and 326 nM (active)”.
With `CCOC(=O)N1C(=O)C[C@](Sc2ccc(C)cc2)(C(=O)OC)[C@H]1c1ccccc1` the Potency was “inactive”.
In the case of `COc1ccc2[nH]cc(CCNc3cc(-c4ccccc4CN(C)C)ncn3)c2c1`, the Potency is reported as “inactive”.
With `O=S(=O)(NCC(c1ccco1)N1CCOCC1)c1cc(F)ccc1F` (stereo not drawn) the Potency was “inactive”.
With `C[C@@H]1O[C@@H](OC[C@H]2O[C@@H](Oc3c(-c4ccc(O)cc4)oc4cc(O)cc(O)c4c3=O)[C@H](O)[C@@H](O)[C@@H]2O)[C@H](O)[C@H](O)[C@H]1O` the Potency was “inactive”.
For `CCn1cc(C(=O)NCc2ccc(C)cc2)c(=O)c2cc(S(=O)(=O)N3CCc4ccccc4C3)ccc21`, the Potency was 11.6 µM (active).
In the case of `COc1ccc(CCNC(=O)Cn2c(=O)n(CC3CCCO3)c(=O)c3ccccc32)cc1OC` (stereo not drawn), the Potency is reported as “inactive”.
With `N#CCC(=O)N/N=C/c1cn(Cc2ccc3ccccc3c2)c2ccccc12` the Potency was 14.6 µM (active).
For `O=C(CSc1nc2ccccc2c(=O)n1-c1ccccc1F)N1CCOCC1`, the Potency was “inactive”.
With `CN(C)CCOC(=O)C(c1ccccc1)C1(O)CCCC1` (stereo not drawn) the Potency was “inactive”.
In the case of `Cn1nc(C(=O)OCC(=O)N(Cc2ccccc2)C(C)(C)C)c2ccccc2c1=O`, the Potency is reported as “inactive”.
For `COc1ccc(S(=O)(=O)Nc2ccc3oc(C)c(C(C)=O)c3c2)cc1`, the Potency was 5.17 µM (active).
With `CCN(CC)c1ccc(S(=O)(=O)N2CCOCC2)cc1NC(=O)CSc1cccc[n+]1[O-]` the Potency was “inactive”.
For `CC1CN(CC(=O)NC(C)c2ccccc2)CC(C)O1` (stereo not drawn), the Potency was “inactive”.
In the case of `C=CCNC(=S)NNC(=O)c1ccc(Br)o1`, the Potency is reported as “inactive”.
In the case of `COc1cccc(N(CC(=O)NC2CCCC2)C(=O)Cn2nnc(-c3ccc(C)cc3)n2)c1`, the Potency is reported as “inactive”.
In the case of `COCC(=O)N=Nc1c(O)[nH]c2ccccc12`, the Potency is reported as “inactive”.
For `CC(C)C(=O)N1CCN(CCN=CC2=C(O)CC(c3ccco3)CC2=O)CC1` (stereo not drawn), the Potency was “inactive”.
In the case of `O=C(CC1C(=O)NCCN1CC(c1ccccc1)c1ccccc1)NCCc1cn[nH]c1` (stereo not drawn), the Potency is reported as “inactive”.
With `COc1ccc(NC(=O)CC2C(=O)OCC3CCCCN32)cc1Cl` (stereo not drawn) the Potency was “inactive”.
For `Cc1ccc(Cc2c(-c3ccco3)nc3ccc(Cl)cn23)cc1`, the Potency was 11.6 µM (active).
In the case of `CCOc1ccc(-c2n[nH]c(=S)n2/N=C/c2cc3c(cc2[N+](=O)[O-])OCO3)cc1`, the Potency is reported as “inactive”.
In the case of `CCN(C(=O)COC(=O)c1cc(S(=O)(=O)N2CCc3ccccc32)ccc1OC)C1CCS(=O)(=O)C1` (stereo not drawn), the Potency is reported as “inactive”.
For `CS(=O)(=O)N1CCCC(C(=O)N2CCOCC2)C1` (stereo not drawn), the Potency was “inactive”.
For `COc1ccc(NC(=O)c2oc3ccc(S(=O)(=O)N4CCOCC4)cc3c2C)cc1`, the Potency was 10.3 µM (active).
For `COc1ccc(S(=O)(=O)N2CCCC2CNC(=O)C(=O)NC2CC2)cc1` (stereo not drawn), the Potency was “inactive”.
For `CC(=O)Nc1ccc(NC(=O)CCCNC(=O)c2ccc(Cl)cc2)cc1`, the Potency was “inactive”.
For `COc1ccc(CCNC(=O)Nc2ccc3c(c2)c(=O)n(C)n3C)cc1OC`, the Potency was “inactive”.
With `CC1(C)Oc2ccc3ccc(=O)oc3c2/C(=N/O)C1=O` the Potency was “inactive”.
With `Cc1nc(Cl)cc(N/N=C/c2ccccc2)n1` the Potency was “inactive”.
With `CCCOC1CCCN(Cc2cn(C)nc2-c2ccccc2F)C1` (stereo not drawn) the Potency was “inactive”.
With `O=C(Nc1ccc(OCC(=O)N2CCOCC2)cc1)c1cc(F)c(F)cc1Cl` the Potency was “inactive”.
In the case of `O=C(COc1ncnc2ccccc12)NC(=O)NCc1ccccc1`, the Potency is reported as “inactive”.
In the case of `Cc1cccc(C)c1NC(=O)CSc1ccc([N+](=O)[O-])cn1`, the Potency is reported as “inactive”.
In the case of `COc1ccccc1N1CCN(/N=C\C(Br)=C\c2ccccc2)CC1`, the Potency is reported as 7.31 µM (active).
For `CCOc1ccc(-c2n[nH]c3c2C(c2ccccc2OC)N(c2ccc(Br)cc2)C3=O)cc1` (stereo not drawn), the Potency was 14.6 µM (active).
With `Cn1c(=S)sc2ccc3ccccc3c21` the Potency was “inactive”.
With `COCCCNc1ccn2nc(-c3ccc(CC(C)C)cc3)cc2n1` the Potency was “inactive”.
In the case of `Cc1ccccc1N1CC(C(=O)Nc2nnc(SCCC3OCCO3)s2)CC1=O` (stereo not drawn), the Potency is reported as “inactive”.
For `CNC(=O)C1CC(=O)N(c2ccc(OCC(=O)Nc3ccccc3C)cc2)C1` (stereo not drawn), the Potency was “inactive”.
In the case of `CC1=C(C(N)=O)C(c2ccc(F)cc2)n2nc(CCCO)nc2N1` (stereo not drawn), the Potency is reported as “inactive”.
In the case of `Cc1ccc2c(cnn2C(=O)CCC(=O)NC2CCCC2)c1`, the Potency is reported as “inactive”.
In the case of `O=C(COc1ccccc1)NCc1ccc2c(c1)OCO2`, the Potency is reported as “inactive”.
In the case of `COc1ccc(CCNC(=O)CN2C(=O)CCSc3ccccc32)c(OC)c1`, the Potency is reported as “inactive”.
With `COc1ccc(-c2nc3cc(C)ccn3c2NC2CCCCC2)cc1SC1CCCCC1` the Potency was 20.9 µM (active).
In the case of `COCCC(=O)Nc1ccc2c(c1)CN(C(=O)CCOC)CC2`, the Potency is reported as “inactive”.
For `CC1Cc2[nH][nH]c(=O)c2C(C2CCCC2)O1` (stereo not drawn), the Potency was “inactive”.
With `O=C(O)c1ccccc1NC(=S)NC(NC(=O)c1ccccc1[N+](=O)[O-])C(Cl)(Cl)Cl` (stereo not drawn) the Potency was “inactive”.
For `Cc1cccn2c(=O)c3cc(C(=O)NC4CCCCC4)sc3nc12`, the Potency was “inactive”.
In the case of `Cc1ccc(S/C(=N\S(=O)(=O)c2ccc(Cl)cc2)c2ccccc2)cc1`, the Potency is reported as 10.3 µM (active).
With `CCN(CC)C(=O)C1=C(C)N(Cc2ccccc2)C(=O)C(CC(=O)NC(c2ccccc2)c2ccccc2)C1` (stereo not drawn) the Potency was 18.4 µM (active).
In the case of `Oc1c(C(c2ccco2)N2CCC3(CC2)OCCO3)sc2ncnn12` (stereo not drawn), the Potency is reported as “inactive”.
